Hit rate of the full screen: of about 340,000 compounds, about 5,100 (1.5%) were called active. What follows is part of a selection rich in actives, with near analogues and random picks from the rest. A number with no mark means an inactive call.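 How the source made its calls: active means mean Tm shift, scaled 0 neutral to 100 positive control, at about 1.3% or above, every replicate too (limit read from the data); inconclusive means no clear call, values can overlap the other calls; inactive means the rest.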
Each molecule was assayed against Fibroblast growth factor 22 (Homo sapiens) (UniProt Q9HCT0) (assay: FGF22 ligand-induced thermal stabilization – biophysical, thermal shift, single point, FGF22 synaptogenesis inhibitor project, primary screen (AID 651658)). Details: recombinant FGF22 thermal shift, SYPRO orange fluorescence; at 9.99 µM; active compounds read high; percent of sucrose octasulfate shift, DMSO zero.
Sequence of Fibroblast growth factor 22 (Homo sapiens) (Q9HCT0 whole entry, looked up): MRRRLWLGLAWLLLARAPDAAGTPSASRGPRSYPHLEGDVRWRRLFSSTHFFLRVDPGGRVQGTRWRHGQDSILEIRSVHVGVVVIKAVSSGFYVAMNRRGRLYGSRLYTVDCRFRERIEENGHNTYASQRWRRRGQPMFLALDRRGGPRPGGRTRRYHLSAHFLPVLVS

Point of comparison: `CCC(=O)N1C[C@@H](C)[C@H](OC)CN(C)C(=O)c2ccc(NC(=O)NC(C)C)cc2OC[C@H]1C`, activity (Tm shift, normalised) -0.086%. Against it:
- O=C(c1ccncc1)N1C[C@@H]2[C@H](c3ccccc31)[C@H](CO)N2C(=O)c1ccncc1 — higher, 1.08%
- O=C(C[C@@H]1C[C@H]2c3cc(NC(=O)Nc4ccccc4F)ccc3O[C@H]2[C@@H](CO)O1)NC1CCCCC1 — higher, 0.159%
- N#C[C@@H]1[C@@H](c2ccccc2)[C@@H](CO)N1C(=O)c1cc(Cl)cc(Cl)c1 — lower, -0.146%
- O=C(NCc1ccccc1)[C@H]1CCCN1C(=O)[C@H]1CCCN1C(=O)N1CCOCC1 — higher, 0.083%
- Cc1ccc2c(Cl)c(C(=O)Nc3nn[nH]n3)sc2c1 — higher, -0.027%
- CNC(=O)/C(C#N)=C/c1c(F)cccc1Cl — higher, 0.243%
- C/C=C/c1ccc([C@@H]2[C@@H](CO)N(C(=O)c3ccccc3)C23CN(C(C)=O)C3)cc1 — lower, -0.191%
- O=C(c1ccncc1)N1C[C@H]2[C@@H](c3ccccc31)[C@H](CO)N2C(=O)Nc1ccc(F)cc1 — lower, -0.662%
- Cc1ccc(C)n1NC(=O)c1ccc([N+](=O)[O-])cc1 — higher, 0.235%
- COc1ccccc1C1CCN(c2ccc([N+](=O)[O-])cn2)CC1 — higher, 0.136%
- Cc1ccc(S(=O)(=O)Nc2ccc3c(c2)C(=O)N(C)[C@@H]2CC[C@@H](CC(=O)O)O[C@H]2CO3)cc1 — lower, -0.106%
- Cc1ccc(-c2ccc3c(c2)O[C@H](CN(C)C(=O)CC2CC2)[C@@H](C)CN([C@H](C)CO)S3(=O)=O)cc1 — lower, -0.566%
- COc1ccc(NC(=O)Nc2ccc3c(c2)[C@@H]2C[C@H](CC(=O)N4CCCCC4)O[C@H](CO)[C@@H]2O3)cc1 — lower, -0.385%
- O=c1ccnc(Nc2ccc(Cl)cc2)[nH]1 — higher, 0.494%
- Cc1nnc(Nc2ccccc2F)s1 — higher, 0.041%
- CN(C)C(=O)C[C@H]1C[C@@H]2c3cc(NC(=O)CC4CC4)ccc3O[C@@H]2[C@@H](CO)O1 — higher, -0.027%
- CCCNC(=O)N(C)C[C@@H]1Oc2ncc(-c3cccc(C#N)c3)cc2C(=O)N([C@@H](C)CO)C[C@H]1C — higher, 0.077%
- CC(C)c1cn([C@H]2C[C@@H]3O[C@H](CO)CC[C@@H]3O[C@@H]2CCc2ccc(C#CC3CCCCC3)cc2)nn1 — higher, 0.095%
- Cn1cc(CCC(=O)NC2CC2)c2ccccc21 — lower, -0.251%
- Cc1ccc(CNC(=O)Cc2cn(C)c3ccccc23)cc1 — higher, -0.058%
- C[C@H](CO)N1C[C@H](C)[C@H](CN(C)C(=O)Nc2ccc(F)cc2)OCCCC[C@H](C)Oc2ccc(NC(=O)CCC(F)(F)F)cc2C1=O — lower, -0.451%
- O=C(CCSc1ccccc1)N1CCN(c2ccccc2F)CC1 — higher, 0.121%
- O=C(COc1coc(CN2CCN(c3ccccc3F)CC2)cc1=O)N1CCc2ccccc21 — lower, -0.217%
- C[C@@H]1CN([C@H](C)CO)C(=O)c2cc(NC(=O)Nc3cccc4ccccc34)ccc2O[C@H]1CN(C)C(=O)Nc1ccccc1 — lower, -0.15%
- CCC(=O)N1C[C@@H](C)[C@H](OC)CN(C)C(=O)c2ccc(NC(=O)c3ccc(F)cc3)cc2OC[C@@H]1C — lower, -0.101%
- O=C(O)CCC(=O)N(Cc1ccccc1)Cc1ccccc1 — higher, -0.007%
- CCN(Cc1ccncc1)C(=O)CCc1ccccc1 — higher, 0.094%
- CNC(=O)C[C@H]1CC[C@H]2[C@H](COc3ccc(NC(=O)c4cc(C)on4)cc3C(=O)N2C)O1 — higher, -0.057%
- O=C(C[C@H]1C[C@@H]2c3cc(NC(=O)c4ccc5c(c4)OCO5)ccc3O[C@@H]2[C@@H](CO)O1)NCc1cccnc1 — lower, -0.297%
- C[C@H]1CN([C@@H](C)CO)C(=O)CCCn2nncc2CO[C@H]1CN(C)S(=O)(=O)c1ccccc1C#N — higher, -0.016%
- CO[C@H]1CN(C)C(=O)c2cc(NC(=O)C3CCC3)ccc2OC[C@H](C)N(Cc2nccs2)C[C@H]1C — lower, -0.288%
- Cc1noc(C)c1S(=O)(=O)N(C)C[C@@H]1Oc2ccc(NC(=O)Cn3cnnn3)cc2CC(=O)N([C@@H](C)CO)C[C@@H]1C — lower, -0.13%
- O=C(Nc1cccc(Cl)c1)c1cncn1-c1ccc(F)cc1 — higher, 0.242%
- Cc1cccc(-n2cnc(C(=O)NNC(=S)Nc3ccccc3)c2)n1 — higher, 0.832%
- COCC(=O)Nc1ccc2c(c1)C(=O)N(C)[C@@H]1CC[C@H](CC(=O)NCC3CC3)O[C@H]1CO2 — higher, 0.038%
- COC(=O)c1cc(OCC(=O)NC2CCCc3ccccc32)cc(C(=O)OC)c1 (configuration not stated) — higher, 0.172%
- CCOc1ccc(NC(=O)COc2ccc(C(=O)NC3CCCc4ccccc43)cc2OC)cc1 (configuration not stated) — higher, 0.171%
- O=C(NC1CCCCC1)N1CC2(C1)[C@H](c1ccccc1)[C@@H](CO)N2S(=O)(=O)Cc1ccccc1 — lower, -0.24%
- Cc1ccc(NS(=O)(=O)c2ccc(C(C)C)cc2)cc1S(=O)(=O)N1CCOCC1 — lower, -0.175%
- CC(=O)NCCc1ccc(S(=O)(=O)Nc2ccc(C)c(S(=O)(=O)N3CCOCC3)c2)cc1 — lower, -0.312%
- CCCN1C[C@@H](C)[C@@H](OC)CN(C)C(=O)c2cc(NC(=O)CC(F)(F)F)ccc2OC[C@H]1C — higher, 0.002%
- CCOc1ccc(-c2cc(C(=O)N/N=C/c3ccc(O)cc3)c3ccccc3n2)cc1 — higher, 0.307%
- O=C(Cc1cccs1)N/N=C/c1ccc(OCc2ccccc2)cc1 — higher, 0.285%
- CCCNC(=O)N1CC2(CCN(C(=O)C3CC3)CC2)c2c([nH]c3cc(OC)ccc23)[C@H]1CO — higher, -0.002%
- CCC(=O)N(C)C[C@@H]1Oc2ncc(C#Cc3cccnc3)cc2C(=O)N([C@@H](C)CO)C[C@@H]1C — higher, 0.101%
- Cc1ccc(SCCC(=O)NCc2ccccn2)cc1 — higher, 0.257%
- Cc1cc(Cl)ccc1OCCCC(=O)Nc1cccc(-n2cnnn2)c1 — higher, 0.032%
- COc1cccc(C(=O)n2ccc(-c3cccs3)n2)c1 — lower, -0.099%
- C[C@@H]1CCCCO[C@H](CN(C)C(=O)Nc2ccc(C(F)(F)F)cc2)[C@@H](C)CN([C@@H](C)CO)C(=O)c2cc(NC(=O)Nc3cccc4ccccc34)ccc2O1 — lower, -0.177%
- C[C@H]1CCCCO[C@@H](CN(C)Cc2ccccc2)[C@@H](C)CN([C@@H](C)CO)C(=O)c2cc(NC(=O)Cc3ccccc3)ccc2O1 — lower, -0.273%
- CCOc1ccc2sc(NS(=O)(=O)c3ccc(N)cc3)nc2c1 — higher, 0.571%
- Cc1ccc(S(=O)(=O)N(Cc2ccccc2)c2ccccn2)cc1[N+](=O)[O-] — lower, -0.192%
- CO[C@H](CN(C)C(=O)c1ccc2c(c1)OCO2)[C@H](C)CN([C@@H](C)CO)S(=O)(=O)c1ccc(Cl)cc1 — higher, 0.025%
- C[C@@H]1CCCCO[C@H](CN(C)S(=O)(=O)c2ccc(Cl)cc2)[C@H](C)CN([C@@H](C)CO)C(=O)c2cc(NS(=O)(=O)c3cn(C)cn3)ccc2O1 — lower, -0.295%
- COCCn1cnc2c1c(=O)n(Cc1ccc(Br)cc1)c(=O)n2Cc1ccccc1 — higher, 0.138%
- O=c1c2c3c(sc2n(CCN2CCCC2)c(=O)n1Cc1ccccc1)CCCCC3 — higher, -0.07%
- CC(C)NC(=O)N(C)C[C@@H]1OCCCC[C@@H](C)Oc2ccc(NC(=O)NC3CCCCC3)cc2C(=O)N([C@@H](C)CO)C[C@@H]1C — lower, -0.284%
- COc1ccc(/C=C(/NC(=O)c2ccccc2)C(=O)Nc2cccc(C(=O)O)c2)cc1 — lower, -0.131%
- CCOC(=O)CNC(=O)/C(=C\c1ccc(F)cc1)NC(=O)c1ccccc1 — higher, 0.033%
- O=C(C[C@H]1C[C@H]2c3cc(NC(=O)Nc4ccc(C(F)(F)F)cc4)ccc3O[C@H]2[C@@H](CO)O1)NCCc1ccccc1 — higher, 0.15%
- C[C@@H]1CN([C@H](C)CO)C(=O)c2cc(NC(=O)CCCCCC(=O)Nc3ccccc3N)ccc2O[C@H]1CN(C)Cc1ccncc1 — higher, -0.063%

With `O=C(/C=C/c1c(F)cccc1Cl)Nc1nn[nH]n1` the activity (Tm shift, normalised) was 43.2% (active).
With `COc1ccccc1C1SCCN1C(=O)c1ccc([N+](=O)[O-])cc1` (configuration not stated) the activity (Tm shift, normalised) was 43.3% (active).
In the case of `O=c1cnnc(Nc2ccccc2F)[nH]1`, the activity (Tm shift, normalised) is reported as 43.4% (active).
In the case of `CCc1ccccc1NC(=O)Cc1cn(C)c2ccccc12`, the activity (Tm shift, normalised) is reported as 43.6% (active).
For `Cn1c(=O)cc(OCC(=O)N2CCN(c3ccccc3F)CC2)c2ccccc21`, the activity (Tm shift, normalised) was 44% (active).
`CCN(CC)C(=O)N(CC)Cc1ccccc1` was tested, and the activity (Tm shift, normalised) was 43.4% (active).
In the case of `Cn1cc(Cl)c(C(=O)NNC(=S)Nc2cccc(Cl)c2)n1`, the activity (Tm shift, normalised) is reported as 44.2% (active).
`NC(=O)Nc1ccc(C(=O)OCC(=O)NC2CCCc3ccccc32)cc1` (configuration not stated) was tested, and the activity (Tm shift, normalised) was 43% (active).
`Cc1ccc(S(=O)(=O)Nc2ccc(F)c(S(=O)(=O)N3CCOCC3)c2)cc1` was tested, and the activity (Tm shift, normalised) was 43.3% (active).
In the case of `O=C(N/N=C/c1ccc(OCc2ccccc2)cc1)c1ccc(O)cc1`, the activity (Tm shift, normalised) is reported as 2.5% (active).
`Cc1cc(Cl)ccc1OCCCC(=O)NCc1ccccn1` was tested, and the activity (Tm shift, normalised) was 43.6% (active).
`COc1cc(OC)cc(-c2nc(=S)n3ccsc3n2)c1` was tested, and the activity (Tm shift, normalised) was 43.5% (active).
`Cc1ccc(S(=O)(=O)Nc2nc3ccccc3s2)cc1[N+](=O)[O-]` was tested, and the activity (Tm shift, normalised) was 2.09% (active).
In the case of `CN(C)CCCn1c(=O)n(Cc2ccccc2)c(=O)c2c3c(sc21)CCCCC3`, the activity (Tm shift, normalised) is reported as 5.16% (active).
`CCOc1ccc(/C=C(/NC(=O)c2ccccc2)C(=O)NCCC(=O)O)cc1` was tested, and the activity (Tm shift, normalised) was 43.7% (active).

From PubChem BioAssay AID651658 (Broad Institute, 2012)
